Assay outcomes: PubChem, NMMLSC
HRas wt GTP: modulators of GTP binding to human HRas wildtype | AID 759 | GST-Ras wt beads, Bodipy-FL-GTP binding, flow cytometry; actives lie on both sides | P01112 | 0.14% of 190,000 active | GTP binding activity, % at 10 µM;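 active means GTP binding activity at least 20% away from the 100% baseline, either lowered as inhibitor or raised as activator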
Target sequence (P01112 whole entry, looked up): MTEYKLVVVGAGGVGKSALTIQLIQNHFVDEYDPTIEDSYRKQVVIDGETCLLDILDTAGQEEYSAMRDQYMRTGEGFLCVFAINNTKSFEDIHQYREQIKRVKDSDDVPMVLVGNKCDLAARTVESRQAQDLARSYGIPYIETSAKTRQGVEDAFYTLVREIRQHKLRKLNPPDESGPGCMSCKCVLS
Rac1 mut GTP: modulators of GTP binding to human Rac1 activated mutant; P63000; GST-Rac1 activated beads, fluorescent GTP binding, flow cytometry; actives lie on both sides; 100% means binding = to untreated wells; percent activity (GTP binding), % at 10 µM; 0.11% of 190,000 active;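 active means GTP binding at least 20 percentage points away from the 100% baseline, in either direction, so actives lie on both sides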
Rac1 wt GTP bind: human Rac1 wildtype GTP binding, inhibitors and activators | P63000 | GST-Rac1 beads, fluorescent GTP binding, flow cytometry; actives lie on both sides; 0 = cold GTP competed, 100 = untreated | GTP binding activity (% of control), % at 10 µM | 0.27% of 190,000 active;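 active means GTP binding activity at least 20 points away from the 100% control level, either lower or higher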
Rab7 wt GTP bind: modulators of GTP binding to dog Rab7 wildtype GTPase; GTP binding activity (percent of control), % at 10 µM; 0.055% of 190,000 active; GST-Rab7 beads, fluorescent GTP binding, flow cytometry; actives lie on both sides; untreated = 100%, excess cold GTP = 0%; AID 758;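 active means fluorescent GTP binding to Rab7 beads changed by at least 20 points from the 100% baseline, either direction, mostly lower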;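 further: median green fluorescence of bound Bodipy-FL-GTP per Rab7 bead population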
Cdc42 wt: changes GTP binding to wildtype human Cdc42; P60953; GST-Cdc42 beads, Bodipy-GTP binding, flow cytometry; actives lie on both sides; percent activity (GTP binding), % at 10 µM; 0.2% of 190,000 active; AID 761;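 active means percent activity GTP binding at least 20 points away from the 100% baseline, either down as inhibitor or up as activator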;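 further: median bead fluorescence of bound Bodipy-FL-GTP at 100 nM; below 100% means less GTP binding so inhibitor and above means activator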
Target sequence (P60953 whole entry, looked up): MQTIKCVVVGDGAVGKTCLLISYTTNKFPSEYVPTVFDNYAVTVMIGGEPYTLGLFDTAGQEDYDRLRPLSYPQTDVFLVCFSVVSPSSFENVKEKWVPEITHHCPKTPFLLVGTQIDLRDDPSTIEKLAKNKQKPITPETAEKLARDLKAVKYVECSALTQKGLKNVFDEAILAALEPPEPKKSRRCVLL
Rab2A wt mod: changes GTP binding to wildtype dog Rab2A, up or down; P61105; 0.19% of 190,000 active; GST-Rab2 wt beads, Bodipy-GTP binding, flow cytometry; GTP binding activity, % at 10 µM;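 active means GTP binding activity at least 20 points away from 100%, either lowered or raised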
A number is an active result; i = inactive; [ ] = dose if it differs, or a comment. Most compounds without a hit are left out; they make up all but 0.38% or so of the library.

SMILES	HRas wt GTP	Rac1 mut GTP	Rac1 wt GTP bind	Rab7 wt GTP bind	Cdc42 wt	Rab2A wt mod
CCSc1nc2nc(C)cc(C)n2n1	i	i	i	i	i	i
CCCCn1c(O)c(N=NC(=O)c2ccccc2NS(=O)(=O)c2cccs2)c2ccccc21	i	78	i	i	i	i
COc1ccc(Cn2c(O)c(/C=N/NC(=O)c3cccnc3)c3ccccc3c2=O)cc1	i	72	60	i	68	i
COc1cc(/C=C2/SC(=S)NC2=O)ccc1OS(=O)(=O)c1ccc(C)cc1	i	i	i	i	i	i
O=C(/C=C/c1cccc([N+](=O)[O-])c1)OCC(=O)c1ccccc1	i	i	i	i	i	i
COc1ccc(CC(=O)Nc2ccc(S(=O)(=O)NC(C)C)cc2)cc1	33	29	27	22	30	29
COc1cc(NS(=O)(=O)c2ccc(NC(=O)/C=C/c3cccc([N+](=O)[O-])c3)cc2)ncn1	i	i	79	i	i	i
CCOC(=O)N1CCN(C(=O)CCc2ccc(S(=O)(=O)NCCc3ccccc3)cc2)CC1	37	32	29	20	33	32
c1ccc(Nc2nc(-c3ccccn3)cs2)cc1	i	i	i	i	i	i
NC(=O)NOCc1ncc(C(F)(F)F)cc1Cl	i	i	120.0[activator]	i	i	i
S=C(NCCc1ccccc1)N1CCn2cccc2C1c1cccnc1 (configuration not stated)	i	77.0	78.0	i	78.0	i
CN1CCN(CCC(=O)N2c3ccccc3Sc3ccc(Cl)cc32)CC1	i	i	i	i	i	i
CCn1cc(C(=O)OCC(=O)c2cc(C)n(-c3ccccc3)c2C)c(=O)c2ccc(C)nc21	i	i	i	i	i	i
CCOC(=O)c1ccc(NC(=O)c2ccccc2[N+](=O)[O-])cc1	i	i	i	i	i	i
CCN(CC)S(=O)(=O)c1cc(NC(=O)CCCOc2ccc(C(C)=O)cc2)ccc1C	i	i	i	i	i	i
O=C(Cn1cnc2c(nnn2Cc2ccccc2)c1=O)NCC1CCCO1 (configuration not stated)	i	i	i	i	i	i
Cc1cc(C)n2nc(SCCOc3ccc(F)cc3)nc2n1	73	i	68	i	68	74
CCN(CC(=O)NC(C)C)C(=O)[C@H](C)NC(=O)c1ccc(Br)cc1	i	i	i	i	i	i
O=C(Nc1ncc(Cc2cccc(C(F)(F)F)c2)s1)c1ccc(-c2cccc([N+](=O)[O-])c2)o1	i	i	i	i	i	i
CCCOC(=O)c1c(NC(=O)CCC(=O)O)sc2c1CCCCC2	i	i	i	i	i	76.0
NC(=O)c1ccc(NC(=O)COC(=O)CCC(=O)c2ccc(Cl)cc2)cc1	i	i	i	i	i	i
COc1cc2c(cc1OC)-c1cc(NC3CCCCCC3)nc(=O)n1CC2	75	i	i	i	77	75
CCCCN(C)C(=S)Nc1ccc(Oc2ccccc2)cc1	i	i	i	i	i	i
Cc1cc(C(=O)N=Nc2c(O)n(C(C)C)c3ccccc23)n[nH]1	i	i	i	i	i	i
CCOc1ccc(NCc2ccccc2OCc2cccc(F)c2)cc1	i	i	129[activator]	i	i	i
SMILES	HRas wt GTP	Rac1 mut GTP	Rac1 wt GTP bind	Rab7 wt GTP bind	Cdc42 wt	Rab2A wt mod
O=C(CCN1CCCC1Cc1ccccc1)c1ccc2c(c1)OCCO2 (configuration not stated)	i	i	i	i	76.0	i
Cc1ccc(CN(Cc2ccccc2)C(=S)Nc2ccccc2C)o1	i	i	i	i	i	i
COc1ccc(OC)c(S(=O)(=O)Nc2ccc(O)c(Sc3ncn[nH]3)c2)c1	39.0	36.0	31.0	21.0	36.0	35.0
O=C(CNC(=O)Cc1ccc(Cl)cc1)NCc1ccco1	i	i	i	i	i	i
CC1=CC(=O)C=C(C)C1=NOS(=O)(=O)c1ccccc1	i	78	i	i	i	i
Clc1ccc(CN(Cc2ccc(Cl)cc2)c2nn[nH]n2)cc1	i	77	i	i	i	i
Cc1ccc(N2C(=O)c3ccccc3C2Nc2cccnc2)nc1 (configuration not stated)	i	i	121[activator]	i	i	i
COc1ccc2nc(SCC(=O)Nc3ccc4c(c3)OCCO4)[nH]c2c1	i	i	i	i	i	i
O=C1NN(c2ccccc2)C(=O)/C1=C/c1ccc(-c2ccc(Cl)c(C(=O)O)c2)o1	i	i	i	i	i	i
Cc1ccc(NC(=S)Nc2ccc3nc(-c4ccccn4)c(-c4ccccn4)nc3c2)cc1C	i	i	125[activator]	i	i	i
COc1ccccc1N1C(=O)c2cccc3c(C(=O)O)ccc(c23)C1=O	i	i	i	i	i	i
Oc1ccccc1-c1n[nH]c(=S)n1Cc1ccco1	i	i	i	i	i	i
S=C(NCc1ccccc1)N1CCn2cccc2C1c1cccnc1 (configuration not stated)	i	i	i	i	i	i
COc1ccc(-n2c(C)cc(C(=O)Cn3nc(C(=O)O)c4ccccc4c3=O)c2C)cc1	i	i	i	i	i	i
O=C(NCC1CCCO1)C1CCN(C2CCN(C3CCCCCC3)CC2)CC1 (configuration not stated)	i	i	i	i	i	i
Cc1nn(C)cc1/C=C(/C#N)C(N)=O	i	i	i	i	i	i
O=C(Cn1cnc2c(nnn2Cc2ccccc2F)c1=O)NCC1CCCO1 (configuration not stated)	i	i	120[activator]	i	i	126[activator]
COc1cc(N(C)C)c([N+](=O)[O-])cc1C(=O)N1CCN(Cc2ccccc2)CC1	i	i	i	i	i	i
Cc1cc(OC(C)C(N)=O)nc(-c2ccccc2)n1 (configuration not stated)	i	i	i	i	i	i
COc1cc(NC2c3ccccc3C(=O)N2c2ccc(C)cn2)cc(OC)c1OC (configuration not stated)	i	i	i	i	i	i
CN1CCN(c2ccc(S(=O)(=O)N3CCCCC3)cc2NC(=O)c2ccc(F)cc2F)CC1	i	i	i	i	i	i
O=C(Nc1nccs1)c1ccc(-c2cccc([N+](=O)[O-])c2)o1	i	i	76	i	i	i
